# Results published in PubChem BioAssay (Tox21).
# “And” between values parts separate entries of the source, which are not always exact repeats. Equal entries are not always repeated. Records with an inconclusive call do not appear. A call without a number means that no potency is given here. Some compounds were tested as several samples or in several runs, with calls that do not always agree. The source made the active and inactive calls. Unless noted, calls come from the whole dose curve; as a rule, active = well fitted curve in the direction sought with a large enough effect in the repeat runs; inconclusive = weak or mixed curves; inactive = no such curve, though single readings can be large; an effect the other way counts as inactive or inconclusive.
# Key:
# [1] = qHTS assay to identify small molecule agonists of H2AX - cell viability counter screen (AID 1224847; calls by dose curve; note: nearly all actives have a fitted effect of over 30% in size; note: potency is the fitted concentration of half-maximal effect)
# Method in brief: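 CHO-K1 cells plated overnight at 37C, then exposed 3 h at 37C to compounds at 15 concentrations (0.76% DMSO final). Viability by CellTiter-Glo luminescence after 30 min at room temperature.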
# [2] = qHTS assay to identify small molecule antagonists of the estrogen related receptor (ERR) signaling pathway from Tox21 library (AID 1224848); note: nearly all actives have a fitted effect of over 50% in size; note: potency is the fitted concentration of half-maximal effect
# Method in brief: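 ERR reporter cell line (from NTP) seeded 2,000 cells/well, rested 6 h at 37 C/5% CO2, then pin-dosed with compounds in DMSO. After 18 h at 37 C, ONE-Glo added; luminescence read after 30 min at room temperature.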
# [3] = qHTS assay to identify small molecule agonists of the estrogen related receptor (ERR) signaling pathway from Tox21 library (AID 1224849; calls by dose curve; note: nearly all actives have a fitted effect of over 15% in size); settings: ERR reporter cell line, ONE-Glo luciferase, 18 h; at 92.4 µM (top of the series) unless noted
# Method in brief: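 ERR reporter cell line (NTP) seeded, rested 6 h at 37 C/5% CO2, then pinned with Tox21 compounds in DMSO. After 18 h at 37 C, ONE-Glo luciferase luminescence was read following 30 min at room temperature.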
# [4] = qHTS RealTime-Glo MT Cell Viability Assay in HepG2 cells - 24 hour (AID 1224867); note: nearly all actives have a fitted effect of over 50% in size; note: potency is the fitted concentration of half-maximal effect
# Method in brief: (§1)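 Viability was tracked continuously by NanoLuc luminescence from prosubstrate reduced by living HepG2 cells, at successive time points over 40 h of compound exposure. Cells with reagent were preincubated 5 h at 37 °C before compound addition.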
# [5] = qHTS RealTime-Glo MT Cell Viability Assay in HEK293 cells - 32 hour (AID 1224868); note: nearly all actives have a fitted effect of over 50% in size; note: potency is the fitted concentration of half-maximal effect
# Method in brief: (§2)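 Viability tracked continuously by luminescence as live cells reduce a prosubstrate for NanoLuc; HEK293 cells preincubated 5 h, compound-treated at 37 C, and read at 0, 8, 16, 24, 32 and 40 h.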
# [6] = A CellTox Green Cytotoxicity Assay to monitor cytotoxicity in HEK293 cells - 40 hour (AID 1224871); note: nearly all actives have a fitted effect of over 45% in size; note: potency is the fitted concentration of half-maximal effect
# Method in brief: (§3)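 HEK293 cells premixed with CellTox Green dye were seeded at 600 cells/well and left 5 h at 37 C/5% CO2 before pin transfer of 23 nL compound in DMSO. Fluorescence from dye bound to dead-cell DNA was read during 40 h treatment.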
# [7] = qHTS RealTime-Glo MT Cell Viability Assay in HEK293 cells - 16 hour (AID 1224872); note: nearly all actives have a fitted effect of over 50% in size; note: potency is the fitted concentration of half-maximal effect
# Method in brief: as §2
# [8] = qHTS RealTime-Glo MT Cell Viability Assay in HepG2 cells - 8 hour (AID 1224873); note: nearly all actives have a fitted effect of over 55% in size; note: potency is the fitted concentration of half-maximal effect
# Method in brief: (§4)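 HepG2 cells (600/well) mixed with RealTime-Glo MT reagent, settled 5 h at 37 C/5% CO2 before compound addition. Nonlytic NanoLuc luminescence from viable-cell prosubstrate reduction read repeatedly during 40 h treatment at 37 C.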
# [9] = qHTS RealTime-Glo MT Cell Viability Assay in HEK293 cells - 40 hour (AID 1224874); settings: RealTime-Glo luminescence; max response: stronger effect = lower value; note: nearly all actives have a fitted effect of over 50% in size; note: potency is the fitted concentration of half-maximal effect
# Method in brief: (§5)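 HEK293 cells mixed with RealTime-Glo reagents (NanoLuc plus cell-permeant prosubstrate) at 600 cells/well, preincubated 5 h at 37 C/5% CO2, then given 23 nL compound in DMSO. Nonlytic luminescence from viable cells was read at 0, 8, 16, 24, 32 and 40 h.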
# [10] = A CellTox Green Cytotoxicity Assay to monitor cytotoxicity in HEK293 cells - 24 hour (AID 1224875); note: nearly all actives have a fitted effect of over 45% in size; note: potency is the fitted concentration of half-maximal effect
# Method in brief: as §3
# [11] = A CellTox Green Cytotoxicity Assay to monitor cytotoxicity in HepG2 cells - 16 hour (AID 1224876); note: nearly all actives have a fitted effect of over 45% in size; note: potency is the fitted concentration of half-maximal effect
# Method in brief: (§6)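 HepG2 cells were seeded together with the CellTox Green dye at 600 cells/well, left 5 h at 37 C/5% CO2, then given compounds in DMSO. Fluorescence from dye bound to dead-cell DNA was read repeatedly over 40 h of treatment at 37 C.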
# [12] = qHTS RealTime-Glo MT Cell Viability Assay in HepG2 cells - 32 hour (AID 1224877); note: nearly all actives have a fitted effect of over 55% in size; note: potency is the fitted concentration of half-maximal effect
# Method in brief: as §1
# [13] = A CellTox Green Cytotoxicity Assay to monitor cytotoxicity in HepG2 cells - 24 hour (AID 1224878); note: nearly all actives have a fitted effect of over 45% in size; note: potency is the fitted concentration of half-maximal effect
# Method in brief: as §6
# [14] = A CellTox Green Cytotoxicity Assay to monitor cytotoxicity in HepG2 cells - 40 hour (AID 1224879); note: nearly all actives have a fitted effect of over 40% in size; note: potency is the fitted concentration of half-maximal effect
# Method in brief: as §6
# [15] = qHTS RealTime-Glo MT Cell Viability Assay in HEK293 cells - 0 hour (AID 1224880)
# Method in brief: as §5
# [16] = A CellTox Green Cytotoxicity Assay to monitor cytotoxicity in HepG2 cells - 0 hour (AID 1224882); note: nearly all actives have a fitted effect of over 35% in size; note: potency is the fitted concentration of half-maximal effect
# Method in brief: as §6
# [17] = A CellTox Green Cytotoxicity Assay to monitor cytotoxicity in HEK293 cells - 0 hour (AID 1224869); note: nearly all actives have a fitted effect of over 50% in size; note: potency is the fitted concentration of half-maximal effect
# Method in brief: as §3
# [18] = qHTS RealTime-Glo MT Cell Viability Assay in HepG2 cells - 40 hour (AID 1224870); note: nearly all actives have a fitted effect of over 50% in size; note: potency is the fitted concentration of half-maximal effect
# Method in brief: as §4
# [19] = A CellTox Green Cytotoxicity Assay to monitor cytotoxicity in HEK293 cells - 32 hour (AID 1224881); note: nearly all actives have a fitted effect of over 40% in size; note: potency is the fitted concentration of half-maximal effect
# Method in brief: as §3
Structure (SMILES),Potency [1],Potency [2],"activity change, positive = activation [3]",Potency [4],Potency [5],Potency [6],Potency [7],Potency [8],max response [9],Potency [10],Potency [11],Potency [12],Potency [13],Potency [14],Potency [15],Potency [16],Potency [17],Potency [9],Potency [18],Potency [19]
COc1cc(C(=O)NS(=O)(=O)c2ccccc2C)ccc1Cc1cn(C)c2ccc(NC(=O)OC3CCCC3)cc12,inactive,inactive,-10.9% [at 42.5 µM] (inactive),inactive,inactive,inactive,inactive,inactive,-0.13% (inactive),inactive,inactive,inactive,inactive,inactive,inactive,inactive,,,,
CC=O,14.9 µM (active),,,51.3 µM (active),0.575 µM (active),51.3 µM (active),4.57 µM (active),,,57.5 µM (active),,45.7 µM (active),45.7 µM (active),25.7 µM (active),inactive,inactive,inactive,0.324 µM (active),,
CC(C)c1ccc(O)c(C(C)C)c1,89.8 µM (active),inactive,,inactive,inactive,21.9 µM (active),inactive,,-12.3% (inactive),21.9 µM (active),43.6 µM (active),inactive,27.5 µM (active),27.5 µM (active),inactive,,inactive,,inactive,21.9 µM (active)
O=C(Nc1ccc(Cl)cc1)Nc1ccc(Cl)c(C(F)(F)F)c1,22 µM (active),3.76 µM (active),,,4.77 µM (active),,8.49 µM (active),inactive,,inactive,inactive,,,19 µM (active),inactive,inactive,inactive,5.35 µM (active),,
CCN=c1cc2oc3cc(NCC)c(C)cc3c(-c3ccccc3C(=O)OCC)c-2cc1C,7.1 µM (active) and 31.8 µM (active),108 nM (active) and 122 nM (active),,43.5 µM (active) and 24.5 µM (active),1.09 µM (active) and 1.38 µM (active),7.73 µM (active) and 12.3 µM (active),8.68 µM (active) and 6.17 µM (active),24.5 µM (active) and 21.9 µM (active),,12.3 µM (active) and 11 µM (active),10.9 µM (active) and 6.17 µM (active),43.5 µM (active) and 21.9 µM (active),19.4 µM (active) and 5.49 µM (active),21.8 µM (active) and 6.17 µM (active),inactive,6.89 µM (active) and 6.17 µM (active),6.89 µM (active) and 6.92 µM (active),614 nM (active) and 550 nM (active),43.5 µM (active) and 21.9 µM (active),10.9 µM (active) and 11 µM (active)
CC(C)(c1cc(Br)c(OCCO)c(Br)c1)c1cc(Br)c(OCCO)c(Br)c1,87.8 µM (active),11.9 µM (active),-67.7% (inactive),,13.5 µM (active),,17 µM (active),,,inactive,inactive,,inactive,,inactive,inactive,inactive,12 µM (active),,
C=C1C(C)(C)[C@@]2(Cl)C(Cl)[C@]1(Cl)C(Cl)(Cl)C2(Cl)Cl (some centres undefined),111 µM (active),60 µM (active),-68% (inactive),,,,,,,,inactive,,48.1 µM (active),53.9 µM (active),inactive,inactive,inactive,,,
O=Nc1ccc(NO)cc1,inactive,inactive,,inactive,,inactive,inactive,inactive,,inactive,inactive,inactive,inactive,inactive,inactive,inactive,inactive,,inactive,inactive
CC(C)(c1cc(Br)c(O)c(Br)c1)c1cc(Br)c(O)c(Br)c1,89.5 µM (active),54.3 µM (active) and inactive,-21.4% (inactive) and -40.7% (inactive) and -13.4% (inactive),inactive,inactive,inactive,inactive,inactive,-17.7% (inactive),inactive,inactive,inactive,inactive,inactive,inactive,inactive,,,inactive,inactive
CN1[C@@H]2CC[C@H]1CC(OC(=O)C(CO)c1ccccc1)C2 (some centres undefined),inactive,,,inactive,inactive,inactive,inactive,inactive,-0.934% (inactive) and 16.5% (inactive),inactive,inactive,inactive,inactive,inactive,inactive,inactive,inactive,,inactive,inactive
CCCCCCCCCCCCOC(=O)c1cc(O)c(O)c(O)c1,100 µM (active),,,54.7 µM (active) and 49 µM (active),3.87 µM (active) and 3.47 µM (active),34.5 µM (active) and 49 µM (active),6.89 µM (active) and 5.49 µM (active),48.8 µM (active) and 43.6 µM (active),,54.7 µM (active) and 49 µM (active),48.8 µM (active) and 38.9 µM (active),,48.8 µM (active) and 49 µM (active),48.8 µM (active) and 54.9 µM (active),inactive,inactive,inactive,,54.9 µM (active),48.8 µM (active) and 49 µM (active)
CC1CCCNC1 (centres undefined),inactive,,,inactive,inactive,inactive,inactive,inactive,-11.1% (inactive),inactive,inactive,inactive,inactive,inactive,inactive,inactive,inactive,,inactive,inactive
